Hit rate of the full screen: of about 1,200 compounds, about 400 (33%) were called active. No rule for the calls is given here. Not all results are given here. Entries with a potency or affinity are not part of this list.
assay: mammalian cell cytotoxicity, dose response, cytotoxicity control (AID 434958); settings: cytotoxicity counter-screen; series mostly up to 40 µM;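 also: cells exposed to compound for 72 hours before readout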

Row | SMILES | outcome
1 | CC(=O)NC(=S)Nc1ccc(NC(=O)c2cccs2)cc1 | inactive
2 | CCN=c1scc(-c2ccccc2)n1/N=C/c1ccccn1 | inactive
3 | CC1CCc2nc(NC(=O)C3COc4ccccc4O3)sc2C1 (stereo not given) | inactive
4 | COc1ccc(CCNCc2csc3nc4ccccc4n23)cc1OC | inactive
5 | Cc1cc(C)cc(NC(=S)NN)c1 | inactive
6 | CSc1ccc(/C=C/C(=O)NC23CC4CC(CC(C4)C2)C3)cc1 | inactive
7 | c1ccc(-c2cc3ccccc3[nH]2)cc1 | inactive
8 | C/C(=N\NC(=O)c1cc2c(s1)CCC(C)C2)c1ccc[nH]1 (stereo not given) | inactive
9 | Cc1cccc2c(C(=O)n3cccn3)cc(-c3ccccc3Cl)nc12 | inactive
10 | O=C(Oc1c(-c2ccccc2)c(=O)n2c3c(cccc13)CC2)c1ccc(F)cc1 | inactive
11 | COc1ccc(OC)c(-c2cc(C(=O)Nc3c(C)n(C)n(-c4ccccc4)c3=O)no2)c1 | inactive
12 | COc1ccccc1-c1cc(C(=O)Nc2c(C)n(C)n(-c3ccccc3)c2=O)no1 | inactive
13 | O=C(CCSc1ccc(Cl)c(Cl)c1)NC12CC3CC(CC(C3)C1)C2 | inactive
14 | COc1ccnc(CS(=O)c2nc3cc(OC(F)F)ccc3[nH]2)c1OC (stereo not given) | inactive
15 | O=C(Nc1ccc(N2CCCCC2)cc1)c1cc([N+](=O)[O-])cc([N+](=O)[O-])c1 | inactive
16 | O=C(CSc1ccc([N+](=O)[O-])cn1)Nc1ccc(N2CCOCC2)cc1 | inactive
17 | O=C(Nc1ccccc1N1CCCC1)c1ccc2c(c1)OCO2 | inactive
18 | CC(C(=O)Nc1cc([N+](=O)[O-])ccc1Cl)N1CCN(c2ccccc2O)CC1 (stereo not given) | inactive
19 | CCOC(=O)COc1ccc2nsnc2c1 | inactive
20 | CN(C)c1ccc(N=Nc2cccc3ccoc23)cc1 | inactive
21 | N#C/C(C(=O)NCc1ccco1)=C1/SC=C(c2ccccc2)N1c1ccccc1 | inactive
22 | CCOc1ccc(-c2nc(-c3ccccc3C)no2)cc1 | inactive
23 | COc1cc(NC(=S)NC(=O)c2ccco2)ccc1NC(=O)C(C)C | inactive
24 | Cc1n[nH]c(C)c1CCCOc1ccccc1 | inactive
25 | COc1cc(NC(=O)c2ccccc2)c(OC)cc1NC(=O)CN1CCOCC1 | inactive
26 | COc1ccc(C(=O)CN(C(=O)c2ccc(Cl)cc2)N2C(=O)c3ccccc3C2=O)cc1 | inactive
27 | COc1cc(NC(=O)c2ccccc2Cl)ccc1NC(=O)c1ccco1 | inactive
28 | O=C(CN1CCN(S(=O)(=O)c2ccc(F)cc2)CC1)Nc1ccc2c(c1)OCCO2 | inactive

Row | SMILES | outcome
29 | O=c1[nH]c(CSc2nnc3ccccn23)nc2ccccc12 | inactive
30 | Cc1ccc(C(=O)NN2C(=O)/C(=C/c3cccn3C)SC2=S)cc1 | inactive
31 | O=C(CCN1C(=O)/C(=C/c2ccccc2F)SC1=S)Nc1ccccn1 | inactive
32 | CN(c1ccc(OCC(=O)Nc2ccc3[nH]c(=O)[nH]c3c2)cc1)S(=O)(=O)c1ccc(Cl)cc1 | inactive
33 | CCN1C(=O)C(O)(CC(=O)c2ccc(-n3cccc3)cc2)c2ccccc21 (stereo not given) | inactive
34 | NC(=O)Nc1ccc(C(=O)OCC(=O)Nc2ccc(Cl)cn2)cc1 | inactive
35 | O=C(Cn1ncc2c3ccccc3n(Cc3ccccc3F)c2c1=O)NCCCN1CCCC1=O | inactive
36 | CSc1nc(-c2ccc(Cl)cc2)nn1S(=O)(=O)c1ccccc1 | inactive
37 | Cc1cccc(N2CCN(CC3CCCCC3)CC2)c1C | inactive
38 | CCOC(=O)Cc1nc2ccccc2[nH]1 | inactive
39 | COc1ccc(CNC(=O)c2sc3nc4c(c(C(F)(F)F)c3c2N)CCC4)cc1 | inactive
40 | CCOC(=O)c1[nH]c2ccccc2c1NC(=O)Nc1ccc(OC)cc1 | inactive
41 | O=C(O)CSc1ncnc2c1sc1nc(-c3ccccc3)c3c(c12)CCC3 | inactive
42 | CC(C)(C)c1ccc(C(=O)Oc2ccc3c(c2)OCC3=O)cc1 | inactive
43 | CS/C(N)=N/N=C/c1cc(Br)cc(Br)c1O | inactive
44 | CCOC(=O)N1CCN(C(=O)CSc2nnc(-c3ccccc3OC)o2)CC1 | inactive
45 | NNC(=O)c1cccc(O)c1 | inactive
46 | O=C(N/N=C/c1cccc(NC(=O)c2ccc(Cl)cc2)c1)c1cccc(O)c1 | inactive
47 | Cc1cc(C2C(=O)c3ccccc3C2=O)c(C)c(C)c1C | inactive
48 | CCCCNC(=O)/C(=C/c1ccccc1)NC(C)=O | inactive
49 | CCOC(=O)c1ccc(-c2ccc(C=O)o2)cc1 | inactive
50 | COc1ccc([C@H]2CC(=O)C=C(/C=C/c3ccccc3)C2)cc1OC | inactive
51 | NS(=O)(=O)c1cccnc1Nc1c(Cl)cccc1Cl | inactive
52 | COCCSc1nc2sc3c(c2c(=O)n1-c1ccccc1)CCN(C)C3 | inactive
53 | CCOC(=O)C1CCCN(c2ccc(NC(=O)c3snc4c(=O)[nH]cnc34)cc2)C1 (stereo not given) | inactive
54 | O=C(COC(=O)c1ccc([N+](=O)[O-])s1)NCc1ccccc1 | inactive
55 | Cc1ccsc1C(=O)NNC(=O)c1csc(N2CCOCC2)n1 | inactive

Source: PubChem BioAssay AID434958 (Southern Research Specialized Biocontainment Screening …, 2010)
